Bioassay records (PubChem)
Many of the other results were omitted from the sample, so hits are more common in it than they were.
Pf Dd2 inh = inhibitors of Plasmodium falciparum Dd2 growth; Potency, µM (doses to about 28.9 µM), for the others: at the highest dose activity, negative = inhibition, most hits filed as inhibitors; AID 1347417; 4.3% of 120,000 active; P. falciparum Dd2 growth, SYBR Green, 72 h; active = well fitted inhibition curve with a large enough effect;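 also: plate controls were DMSO vehicle for no effect and reference drug for full effect; nearly all actives have a fitted effect of over 65% in size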
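Infected erythrocytes (Dd2, 0.3% parasitemia, 2.5% hematocrit final) are added to compound in RPMI-1640/Albumax II medium, grown 72 h at 37C in low oxygen, then lysed with saponin/Triton-X containing SYBR Green and read by fluorescence.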
* = called active by the depositor; i = inactive; [ ] = remark or other dose. Potency is read from the fitted curve at half-maximal effect.

SMILES	Pf Dd2 inh
O=C(O)Cn1nc(-c2ccccc2)nc1C1CC(=O)N(Cc2cccnc2)C1 (configuration not stated)	-0.6%
COc1ccc(Cn2c(C(C)n3cccn3)n[nH]c2=O)cc1 (configuration not stated)	-4.9%
CCOc1ccc(-c2nonc2NC(=O)c2ccco2)cc1OCC	2.51µM*
CCc1ccc(NC(=O)Cn2c(N3CCCCC3)nc(C)c(C)c2=O)cc1	-1.3%
COc1ccc(-c2nnc3n2CCN(C(=O)c2ccc(C(F)(F)F)cc2)C3)cc1	-27.5%
COc1ccc(CNC(=O)c2cc(-c3ccc(Br)s3)nc3ccccc23)c(OC)c1	27.6%[5.79 µM]
O=C(c1cccnc1OC1CCN(Cc2ccccn2)C1)N1CCOCC1 (configuration not stated)	i
Cn1cc(S(=O)(=O)c2ccccc2)c(=O)c2cc(F)c(N3CCCC3)cc21	-15.6%
COCCn1c(=O)n([C@H]2CCCN(C(=O)c3cnc(C)cn3)C2)c2ncccc21	22.1%
CC(C)C(=O)NCC1CN(Cc2ccccc2)C(=O)c2c(ccnc2-c2ccc(OCC(=O)O)cc2)O1 (configuration not stated)	1.12µM*
CC(C)C(=O)NCCc1noc(Cc2ccccc2)n1	88.3%
O=C(COc1ccccc1)N1CCC(O)(c2csc(CN3CCOCC3)n2)CC1	16.5%[44.1 µM]
OC1(CN2CCN(c3ccc(F)c(Cl)c3)CC2)CCCNC1 (configuration not stated)	7.94µM*
CN(C)c1cc(N2CCCC(NC(=O)Cc3ccc(F)cc3)C2)ncn1 (configuration not stated)	38.4%[5.79 µM]
CCN1CCC(N[C@@H]2CC[C@@H]2NC(=O)CCCc2ccccc2)CC1	-25.2%
COC(=O)CC1C(=O)NCCN1C(=O)c1ccc2nc(C3CCCCC3)oc2c1 (configuration not stated)	-5.2%
CCc1cc(=O)n(CC(=O)Nc2ccccc2C)c(-c2ccccc2)n1	10µM*
CCOCCCNC(=O)NC1CCN(c2ccc(OC)cc2)C1=O (configuration not stated)	6.8%
O=C(NC1CCCC1)N1CCCC(Cn2c(C3CC3)nc3cccnc32)C1 (configuration not stated)	i
COc1ccccc1C(=O)N1CCC2(C1)NC(=O)c1ccccc1CO2 (configuration not stated)	-23.1%
CC(C)CNC(=O)N1CCC(N2C(=O)C(OCC3CC3)C23CCCCC3)CC1 (configuration not stated)	-13.4%
Cc1noc(C)c1-c1cc2c(c(-c3ccccc3)c1)C(=O)N(C)C2	i
CN(C)Cc1nnc(C2CCN(C(=O)c3cn[nH]c3-n3cnnn3)CC2)n1C	-0.6%
CN1CCCN(C[C@@H]2CN(Cc3cccc(CCN)c3)C[C@@H]2CO)CC1	11.5%
O=C(c1ccccn1)N1CCn2c(nn(-c3ccc(F)cc3F)c2=O)C1	i
SMILES	Pf Dd2 inh
CCc1cccc(NC(=O)Nc2ccc3c(c2)N(C)C(=O)c2ccccc2S3)c1	i
Cc1ccccc1CN1Cc2nc(-c3cnn(C)c3)ccc2OCC1=O	i
CC(C)C1CN(C(=O)CNC(=O)N(C)C)CCCN1Cc1ccc(F)cc1 (configuration not stated)	-19.3%
Cn1cc(CCC(=O)N[C@@H]2CCOC[C@H]2Oc2ccc(C(=O)O)cc2)cn1	7.2%
COCc1ccc2c(c1)c(OC(C)(C)C(=O)NCCCn1ccnc1)nn2Cc1cccc(OC)c1	i
COCC(=O)NC1CCC12CCN(C(=O)Nc1ccccc1F)CC2 (configuration not stated)	-18.4%
CC(C)c1noc(-c2ccn3c(CNC(=O)Cc4ccccc4Cl)nnc3c2)n1	5.01µM*
C#CCNC(=O)c1nc(-c2cccnc2)c2cnccn12	i
CN(Cc1cccc(C(F)(F)F)c1)Cc1ccccc1C(F)(F)F	-3.0%[44.1 µM]
O=C(c1ccccc1Cl)N1CCCC(c2nn(-c3cccc(Cl)c3)c(=O)[nH]2)C1 (configuration not stated)	i
Fc1ccc(Nc2nc(-c3ccccc3)no2)cc1	i
O=C(NC[C@H]1OC[C@@H](NC2CCC2)[C@@H]1O)C1CC1	16.5%[44.1 µM]
CCOC(=O)c1ccc(NC(=O)Nc2cc3c(cc2N2CCCC2)n(C)c(=O)n3C)cc1	i
CCn1cc(CN2CCCCC2c2nc(CCOCC3CCOCC3)no2)cn1 (configuration not stated)	-8.0%
CCCSCCCNC(=O)c1ccc2c(c1)sc1nc(-c3ccc(OCC)cc3)cn12	3.55µM*
COCCNC(=O)c1ccc(CN2C(=O)NC3(CCS(=O)(=O)CC3)C2=O)cc1	8.1%
Cc1ccc(C(=O)N2CCC(Cc3nc(-c4ccc(F)cc4)no3)CC2)cn1	-22.8%
CCCn1c2ccc(C)cc2c2nnc(SCCN3CCCCC3)nc21	8.91µM*
COc1ccc2nc(CO[C@H]3CN(Cc4cn(C)c5ccccc45)C[C@H]3F)[nH]c2c1	-30.0%[44.1 µM]
COc1ccc(-c2noc(C(=O)O)c2[C@@H](C)NC(=O)C2CCCC2)cc1	-11.3%[44.1 µM]
COc1cc(O)ccc1CN1CCn2nnc(CCC(=O)N3CCCC3)c2C1	-16.6%
Cn1cc(CN(C(=O)Nc2ccccc2)C2CCCCC2)c2ccccc21	3.16µM*
COc1ccccc1-c1nnc([C@H]2CCN(Cc3ncc[nH]3)C2)o1	i
Cc1nc2c(c(-c3ccc(O)cc3)n1)CN(Cc1cccn1C)CCC2	-31.4%
CCOCCc1nnc(NC(=O)C(=O)c2cc(C)n(-c3ccc(C)cc3C)c2C)s1	84.2%
SMILES	Pf Dd2 inh
CCN1C(=O)c2ccccc2Sc2ccc(NC(=O)c3cccc(C)c3)cc21	i
O=C(NCc1cccnc1Oc1ccccc1)c1ccccn1	1.4%
CC(C)Oc1ccc(CNC(=O)CC2CCOCC2)cc1	12.1%
CNC(=O)[C@@H]1CN(C(=O)c2cnn(C)c2)C[C@H]1COC	-1.2%
CC(C)c1ccc(C2Sc3ccccc3NC3=C2C(=O)c2ccccc23)cc1 (configuration not stated)	3.55µM*
COc1ccc(C(=O)N[C@@H]2CCC[C@@H]2C(=O)NCCC2=CCCCC2)cn1	i
COc1ccc(NC(=O)CCCSc2nc(-c3ccco3)cc(C(F)(F)F)n2)c(OC)c1	i
NC(=O)[C@H](Cc1cccs1)NC(=O)C1=C[C@@H](NC(=O)CC2(CC(=O)O)CCCC2)[C@@H](O)[C@H](O)C1	12.1%
Cn1cc(S(=O)(=O)c2cccc(Cl)c2)c(=O)c2cc(F)c(N3CCCCCC3)cc21	i
O=C(CN1CCCCCC1=O)NC1CCCc2nc(-c3cccnc3)ncc21 (configuration not stated)	-8.3%
CC(C)c1ccc(NC(=O)c2cc(S(=O)(=O)NC3CCCCC3)ccc2F)cc1	7.94µM*
Cc1cccc(-c2nc3c4ccccc4nc(N4CCN(c5ccc(F)cc5)CC4)n3n2)c1	-2.9%
CC(=O)N[C@H]1C[C@@H](Cc2cc(CN3CCCCC3)on2)C1(C)C	22.4µM*
CN(C)c1cccc(C(=O)NCCC2CCN(C(=O)Nc3cc(F)cc(F)c3)CC2)c1	-17.8%
COc1ccc(CNC(=O)C[C@@H]2c3nc(NC(=O)c4c(F)cccc4F)sc3C[C@@H]3[C@](C)(CO)[C@H](O)CC[C@]32C)cc1	7.94µM*
O=C(O)CCC(=O)NC[C@H]1Cn2c(-c3cccc(Cl)c3)cnc2CO1	3.6%[44.1 µM]
